Laboratory results reported in the supplement of paper PMC11732987, “Enantioselective OTUD7B fragment discovery through chemoproteomics screening and high-throughput optimisation” (Communications Chemistry, 2025).

What was measured:
Assay in all cases: log2 ratio of Biotin-Ahx-Ub-VS probe labelling (fragment/DMSO); higher = less target engagement (more negative = stronger competition), active = hit call of the paper (q ≤ 0.05, log2 ratio ≤ -1)
Conditions in all cases: compound concentration: 200 uM; treatment time: 3 h
USP19 = biological target: T1, USP19 (UniProt O94966)
T1 sequence (whole entry): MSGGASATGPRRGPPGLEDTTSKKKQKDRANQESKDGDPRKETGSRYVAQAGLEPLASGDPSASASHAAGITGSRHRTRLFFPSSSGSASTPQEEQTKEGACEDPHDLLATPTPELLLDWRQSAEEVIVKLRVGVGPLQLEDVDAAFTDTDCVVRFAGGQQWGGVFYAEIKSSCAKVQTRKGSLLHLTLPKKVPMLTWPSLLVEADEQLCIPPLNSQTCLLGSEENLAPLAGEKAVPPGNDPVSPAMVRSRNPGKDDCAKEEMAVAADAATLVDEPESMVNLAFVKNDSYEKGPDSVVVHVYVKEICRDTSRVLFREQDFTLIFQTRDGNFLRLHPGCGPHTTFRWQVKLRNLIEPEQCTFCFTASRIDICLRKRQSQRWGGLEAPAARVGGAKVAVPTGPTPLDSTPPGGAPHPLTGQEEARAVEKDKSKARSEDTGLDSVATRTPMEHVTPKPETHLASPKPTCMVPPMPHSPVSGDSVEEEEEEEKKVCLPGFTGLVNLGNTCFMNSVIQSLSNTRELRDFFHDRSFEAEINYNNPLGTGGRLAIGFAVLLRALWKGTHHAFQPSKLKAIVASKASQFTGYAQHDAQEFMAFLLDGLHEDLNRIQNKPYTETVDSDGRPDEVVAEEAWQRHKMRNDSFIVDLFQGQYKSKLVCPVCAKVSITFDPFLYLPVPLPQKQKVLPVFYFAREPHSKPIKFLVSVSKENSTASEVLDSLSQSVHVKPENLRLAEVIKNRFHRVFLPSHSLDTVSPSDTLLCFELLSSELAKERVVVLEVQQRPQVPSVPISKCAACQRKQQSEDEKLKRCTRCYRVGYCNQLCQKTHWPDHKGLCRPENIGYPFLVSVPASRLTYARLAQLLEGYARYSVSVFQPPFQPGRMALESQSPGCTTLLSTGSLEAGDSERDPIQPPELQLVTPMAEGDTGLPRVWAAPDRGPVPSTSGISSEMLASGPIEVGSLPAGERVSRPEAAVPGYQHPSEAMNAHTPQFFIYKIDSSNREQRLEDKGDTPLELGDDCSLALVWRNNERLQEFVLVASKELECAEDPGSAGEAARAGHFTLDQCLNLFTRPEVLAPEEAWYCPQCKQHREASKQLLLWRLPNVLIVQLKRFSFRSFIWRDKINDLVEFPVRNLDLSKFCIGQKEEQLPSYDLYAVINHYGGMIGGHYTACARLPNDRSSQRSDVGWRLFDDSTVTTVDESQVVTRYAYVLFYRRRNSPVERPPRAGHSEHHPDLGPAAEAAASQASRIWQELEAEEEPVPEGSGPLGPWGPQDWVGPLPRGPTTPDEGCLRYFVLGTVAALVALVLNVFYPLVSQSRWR
Method in brief: (§1)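 HEK293T lysate in Tris/CHAPS/IGEPAL buffer with protease inhibitors (495 µg per sample) was given fragment at 200 µM or vehicle for 3 h, in triplicate. It then received Biotin-Ahx-Ub-VS at 0.5 µM final for 1 h. Labelled DUBs were NeutrAvidin-enriched, digested with LysC and trypsin, and run by diaPASEF LC-MS/MS. Values are average log2 fragment/vehicle ratios by unpaired t-test on global-median-normalised Spectronaut quantities of proteins with ≥2 unique peptides.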

USP22 = biological target: T2, USP22 (UniProt Q9UPT9)
T2 sequence (whole entry): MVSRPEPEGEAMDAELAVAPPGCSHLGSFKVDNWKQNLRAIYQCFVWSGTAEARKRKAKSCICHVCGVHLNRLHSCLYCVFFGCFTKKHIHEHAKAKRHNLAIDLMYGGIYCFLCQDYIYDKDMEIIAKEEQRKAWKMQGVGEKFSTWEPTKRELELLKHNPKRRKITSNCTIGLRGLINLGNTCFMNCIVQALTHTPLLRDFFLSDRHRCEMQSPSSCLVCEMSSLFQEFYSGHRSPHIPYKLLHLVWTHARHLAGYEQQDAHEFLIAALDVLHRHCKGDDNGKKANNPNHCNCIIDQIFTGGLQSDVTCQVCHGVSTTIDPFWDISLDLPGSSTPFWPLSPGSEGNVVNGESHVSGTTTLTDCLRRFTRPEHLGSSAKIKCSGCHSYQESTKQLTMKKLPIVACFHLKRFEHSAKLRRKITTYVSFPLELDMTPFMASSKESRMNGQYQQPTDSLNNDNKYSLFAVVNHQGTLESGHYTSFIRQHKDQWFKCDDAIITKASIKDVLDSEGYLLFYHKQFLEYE
Method in brief: as §1

USP24 = USP24 (UniProt Q9UPU5)
Method in brief: as §1

USP25 = biological target: T3, USP25 (UniProt Q9UHP3)
T3 sequence (whole entry): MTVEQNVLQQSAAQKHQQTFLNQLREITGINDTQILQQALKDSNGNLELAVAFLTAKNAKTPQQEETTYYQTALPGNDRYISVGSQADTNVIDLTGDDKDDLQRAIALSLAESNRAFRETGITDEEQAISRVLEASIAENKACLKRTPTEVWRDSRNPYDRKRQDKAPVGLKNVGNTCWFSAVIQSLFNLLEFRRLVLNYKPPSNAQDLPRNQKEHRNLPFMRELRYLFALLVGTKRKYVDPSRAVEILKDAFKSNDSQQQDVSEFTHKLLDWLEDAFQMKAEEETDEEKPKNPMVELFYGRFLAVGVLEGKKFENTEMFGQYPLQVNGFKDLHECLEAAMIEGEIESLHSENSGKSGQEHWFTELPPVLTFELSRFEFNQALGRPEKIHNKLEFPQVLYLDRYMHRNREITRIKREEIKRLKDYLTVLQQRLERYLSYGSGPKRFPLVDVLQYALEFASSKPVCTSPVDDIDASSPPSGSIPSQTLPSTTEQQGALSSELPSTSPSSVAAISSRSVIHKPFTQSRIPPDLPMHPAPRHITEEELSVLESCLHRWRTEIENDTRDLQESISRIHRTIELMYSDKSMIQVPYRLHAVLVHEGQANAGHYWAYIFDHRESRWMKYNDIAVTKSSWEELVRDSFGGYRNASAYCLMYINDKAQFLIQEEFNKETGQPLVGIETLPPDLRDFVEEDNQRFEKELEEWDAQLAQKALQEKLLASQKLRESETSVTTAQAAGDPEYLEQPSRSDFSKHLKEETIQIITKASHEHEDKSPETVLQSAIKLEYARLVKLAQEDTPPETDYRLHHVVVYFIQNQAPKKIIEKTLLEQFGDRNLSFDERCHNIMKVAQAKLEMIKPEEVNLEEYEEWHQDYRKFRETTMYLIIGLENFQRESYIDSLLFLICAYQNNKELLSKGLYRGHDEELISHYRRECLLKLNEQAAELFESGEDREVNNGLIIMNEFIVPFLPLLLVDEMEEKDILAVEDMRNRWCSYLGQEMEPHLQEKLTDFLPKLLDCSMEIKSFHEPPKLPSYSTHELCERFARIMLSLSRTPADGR
Method in brief: as §1

USP28 = biological target: T4, USP28 (UniProt Q96RU2)
T4 sequence (whole entry): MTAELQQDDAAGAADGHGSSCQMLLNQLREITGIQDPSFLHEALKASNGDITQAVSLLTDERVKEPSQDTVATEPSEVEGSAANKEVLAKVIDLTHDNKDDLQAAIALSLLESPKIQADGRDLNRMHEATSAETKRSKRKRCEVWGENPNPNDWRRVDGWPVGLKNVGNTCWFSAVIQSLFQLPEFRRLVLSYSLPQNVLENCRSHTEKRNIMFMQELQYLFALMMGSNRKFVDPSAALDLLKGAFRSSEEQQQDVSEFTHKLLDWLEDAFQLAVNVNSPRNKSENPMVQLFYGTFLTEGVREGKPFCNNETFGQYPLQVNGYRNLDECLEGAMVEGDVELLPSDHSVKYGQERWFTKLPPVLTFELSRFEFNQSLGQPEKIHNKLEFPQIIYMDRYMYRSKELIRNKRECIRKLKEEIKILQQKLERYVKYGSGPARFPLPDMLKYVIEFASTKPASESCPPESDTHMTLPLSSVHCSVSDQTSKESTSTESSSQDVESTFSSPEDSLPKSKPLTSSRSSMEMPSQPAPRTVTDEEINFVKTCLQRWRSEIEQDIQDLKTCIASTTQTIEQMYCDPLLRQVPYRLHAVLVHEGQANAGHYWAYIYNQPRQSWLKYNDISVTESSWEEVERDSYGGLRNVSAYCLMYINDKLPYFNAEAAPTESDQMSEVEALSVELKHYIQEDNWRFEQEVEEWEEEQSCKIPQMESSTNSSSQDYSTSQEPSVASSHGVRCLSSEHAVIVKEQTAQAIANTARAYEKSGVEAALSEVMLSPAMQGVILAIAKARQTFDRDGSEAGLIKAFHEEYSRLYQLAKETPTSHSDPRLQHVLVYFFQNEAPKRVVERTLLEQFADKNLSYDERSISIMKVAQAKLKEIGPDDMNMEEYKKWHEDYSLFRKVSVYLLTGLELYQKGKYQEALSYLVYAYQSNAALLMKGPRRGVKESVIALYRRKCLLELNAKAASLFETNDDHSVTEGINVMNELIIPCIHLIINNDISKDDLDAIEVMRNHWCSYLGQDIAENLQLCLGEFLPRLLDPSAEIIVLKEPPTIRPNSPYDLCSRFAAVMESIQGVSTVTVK
Method in brief: as §1

Measured: log2 ratio of Biotin-Ahx-Ub-VS probe labelling

Sequence of USP24 (Q9UPU5 whole entry): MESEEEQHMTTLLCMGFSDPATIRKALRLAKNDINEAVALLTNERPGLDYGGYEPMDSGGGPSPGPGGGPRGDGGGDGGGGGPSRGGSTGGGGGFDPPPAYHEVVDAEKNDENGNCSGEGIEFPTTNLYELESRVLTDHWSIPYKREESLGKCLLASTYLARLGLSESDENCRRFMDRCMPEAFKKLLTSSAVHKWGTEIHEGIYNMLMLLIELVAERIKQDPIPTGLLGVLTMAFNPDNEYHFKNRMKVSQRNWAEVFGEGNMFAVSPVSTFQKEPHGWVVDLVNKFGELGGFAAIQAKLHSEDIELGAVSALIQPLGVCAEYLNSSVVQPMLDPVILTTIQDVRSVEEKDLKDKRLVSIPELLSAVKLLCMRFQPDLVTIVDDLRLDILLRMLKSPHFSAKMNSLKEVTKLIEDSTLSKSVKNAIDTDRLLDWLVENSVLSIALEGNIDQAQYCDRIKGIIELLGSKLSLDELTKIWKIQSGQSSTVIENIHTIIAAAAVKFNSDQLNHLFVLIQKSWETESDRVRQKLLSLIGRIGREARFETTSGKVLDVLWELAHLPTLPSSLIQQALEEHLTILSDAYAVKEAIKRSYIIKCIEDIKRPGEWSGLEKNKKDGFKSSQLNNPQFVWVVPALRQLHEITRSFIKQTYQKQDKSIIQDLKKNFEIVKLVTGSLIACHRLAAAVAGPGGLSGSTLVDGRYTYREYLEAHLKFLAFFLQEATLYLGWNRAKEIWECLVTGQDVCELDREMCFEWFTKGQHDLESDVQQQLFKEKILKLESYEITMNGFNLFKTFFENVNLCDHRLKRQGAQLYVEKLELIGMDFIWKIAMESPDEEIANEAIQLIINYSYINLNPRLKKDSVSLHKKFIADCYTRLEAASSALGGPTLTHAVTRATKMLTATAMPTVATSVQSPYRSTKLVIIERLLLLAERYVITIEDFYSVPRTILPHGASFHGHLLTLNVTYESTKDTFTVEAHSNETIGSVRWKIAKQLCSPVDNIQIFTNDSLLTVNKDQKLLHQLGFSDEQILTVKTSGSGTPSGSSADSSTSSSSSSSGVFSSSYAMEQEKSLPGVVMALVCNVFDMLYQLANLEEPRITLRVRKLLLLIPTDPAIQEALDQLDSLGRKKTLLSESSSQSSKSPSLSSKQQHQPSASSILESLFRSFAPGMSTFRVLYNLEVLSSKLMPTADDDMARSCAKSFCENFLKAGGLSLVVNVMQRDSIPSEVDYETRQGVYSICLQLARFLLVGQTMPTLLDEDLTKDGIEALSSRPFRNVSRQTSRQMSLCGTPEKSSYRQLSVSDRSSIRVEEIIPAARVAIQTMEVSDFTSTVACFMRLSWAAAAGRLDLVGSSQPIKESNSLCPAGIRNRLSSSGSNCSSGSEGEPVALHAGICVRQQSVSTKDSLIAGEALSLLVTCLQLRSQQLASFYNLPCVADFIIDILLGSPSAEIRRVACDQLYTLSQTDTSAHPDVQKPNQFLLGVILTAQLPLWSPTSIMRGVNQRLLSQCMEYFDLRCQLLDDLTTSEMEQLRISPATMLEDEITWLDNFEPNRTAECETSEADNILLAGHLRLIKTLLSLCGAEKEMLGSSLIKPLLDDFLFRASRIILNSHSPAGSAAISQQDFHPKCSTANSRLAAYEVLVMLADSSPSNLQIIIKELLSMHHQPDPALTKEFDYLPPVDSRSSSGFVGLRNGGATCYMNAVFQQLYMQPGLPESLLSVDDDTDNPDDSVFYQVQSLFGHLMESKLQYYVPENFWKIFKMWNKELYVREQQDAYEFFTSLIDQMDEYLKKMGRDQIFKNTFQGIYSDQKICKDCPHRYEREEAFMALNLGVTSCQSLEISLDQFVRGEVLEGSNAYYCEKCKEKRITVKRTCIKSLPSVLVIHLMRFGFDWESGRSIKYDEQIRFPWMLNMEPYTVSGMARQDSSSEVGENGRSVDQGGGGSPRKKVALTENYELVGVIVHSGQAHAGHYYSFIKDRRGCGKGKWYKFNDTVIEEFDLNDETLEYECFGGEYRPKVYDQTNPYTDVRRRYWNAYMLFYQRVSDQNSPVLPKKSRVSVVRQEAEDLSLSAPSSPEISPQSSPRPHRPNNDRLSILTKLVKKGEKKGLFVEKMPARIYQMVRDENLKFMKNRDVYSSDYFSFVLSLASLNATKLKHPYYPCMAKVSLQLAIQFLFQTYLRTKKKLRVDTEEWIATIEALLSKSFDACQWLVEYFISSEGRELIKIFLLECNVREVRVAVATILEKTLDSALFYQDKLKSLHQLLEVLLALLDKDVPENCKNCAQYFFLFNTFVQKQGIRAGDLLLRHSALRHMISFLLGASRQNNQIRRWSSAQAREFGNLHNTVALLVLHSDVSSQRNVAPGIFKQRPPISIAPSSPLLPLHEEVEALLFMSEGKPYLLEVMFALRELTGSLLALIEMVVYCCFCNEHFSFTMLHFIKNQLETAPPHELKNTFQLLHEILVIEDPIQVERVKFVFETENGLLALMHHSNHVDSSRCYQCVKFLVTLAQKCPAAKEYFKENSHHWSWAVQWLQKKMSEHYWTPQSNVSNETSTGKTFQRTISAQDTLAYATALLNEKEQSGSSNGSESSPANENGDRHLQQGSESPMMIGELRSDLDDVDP

O=C(CCl)Nc1ccccc1C(F)(F)F
inactive: USP19 -0.154 | USP22 -0.117 | USP24 -0.445 | USP25 -0.713 | USP28 -0.598
